Where “and” joins values, the source holds several entries; their conditions need not be identical. Identical values can stand only once. Results filed as inconclusive are left out. Entries that show only a call come without a potency. Calls of active or inactive are those of the source. Unless noted, calls come from the whole dose curve; as a rule, active = well fitted curve in the direction sought with a large enough effect; inconclusive = small, poorly fitted or top-dose-only effect, or another doubt; inactive = no such curve, though single readings can be large; an effect the other way counts as inactive or inconclusive.
test system: not listed separately; experiment: Inducers of the Endoplasmic Reticulum Stress Response (ERSR) in human glioma: Validation (AID 504836); details: human glioma cells, ER stress response reporter; series mostly up to 38.3 µM
Outline: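 Stably transfected U87-MG glioma cells carrying a GRP78-based luciferase sensor; 16 h compound incubation. Luminescence end-point read 10 min after Bright-Glo addition at room temperature.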

| SMILES | outcome |
| --- | --- |
| NC12CC3CC(CC(C3)C1)C2 | inactive |
| CN(C)CCC=C1c2ccccc2CCc2ccccc21 | inactive |
| CC(C)C(=O)Nc1ccc([N+](=O)[O-])c(C(F)(F)F)c1 | inactive |
| COC(=O)Nc1nc2ccc(C(=O)c3cccs3)cc2[nH]1 | inactive |
| CC#C[C@]1(O)CC[C@H]2[C@@H]3CCC4=CC(=O)CCC4=C3[C@@H](c3ccc(N(C)C)cc3)C[C@@]21C | inactive |
| O=C(O)COCCN1CCN(C(c2ccccc2)c2ccc(Cl)cc2)CC1 (configuration not stated) | inactive |
| Nc1nc2c(ncn2COC(CO)CO)c(=O)[nH]1 | inactive |
| CN1CCN(C2=Nc3cc(Cl)ccc3Nc3ccccc32)CC1 | inactive |
| CC[N+](C)(C)c1cccc(O)c1 | inactive |
| Cc1cn[nH]c1 | inactive |
| CC(COc1ccccc1)N(CCCl)Cc1ccccc1 (configuration not stated) | inactive |
| CC(C)NCC(O)c1ccc(O)c(O)c1 (configuration not stated) | inactive |
| CN1CCN(C2=Nc3ccccc3Oc3ccc(Cl)cc32)CC1 | inactive |
| CC12CC3CC(C)(C1)CC(N)(C3)C2 | inactive |
| CCOC(=O)N1CCC(=C2c3ccc(Cl)cc3CCc3cccnc32)CC1 | inactive |
| O=C(CCCN1CCC(O)(c2ccc(Cl)cc2)CC1)c1ccc(F)cc1 | inactive |
| O=C1Cc2cc(CCN3CCN(c4nsc5ccccc45)CC3)c(Cl)cc2N1 | inactive |
| CCC1C(=O)OCC1Cc1cncn1C (configuration not stated) | inactive |
| CCCN1C[C@H](CSC)C[C@@H]2c3cccc4[nH]cc(c34)C[C@H]21 | inactive |

target: Ubiquitin carboxyl-terminal hydrolase 1 (Homo sapiens) (UniProt O94782); experiment: Inhibitors of USP1/UAF1: Pilot qHTS (AID 504865); details: purified USP1/UAF1, Ub-rhodamine cleavage fluorescence; series mostly up to 114 µM; note: nearly all actives have a fitted effect of over 35% in size; note: potency is the fitted concentration of half-maximal effect
Sequence (O94782 whole entry, looked up): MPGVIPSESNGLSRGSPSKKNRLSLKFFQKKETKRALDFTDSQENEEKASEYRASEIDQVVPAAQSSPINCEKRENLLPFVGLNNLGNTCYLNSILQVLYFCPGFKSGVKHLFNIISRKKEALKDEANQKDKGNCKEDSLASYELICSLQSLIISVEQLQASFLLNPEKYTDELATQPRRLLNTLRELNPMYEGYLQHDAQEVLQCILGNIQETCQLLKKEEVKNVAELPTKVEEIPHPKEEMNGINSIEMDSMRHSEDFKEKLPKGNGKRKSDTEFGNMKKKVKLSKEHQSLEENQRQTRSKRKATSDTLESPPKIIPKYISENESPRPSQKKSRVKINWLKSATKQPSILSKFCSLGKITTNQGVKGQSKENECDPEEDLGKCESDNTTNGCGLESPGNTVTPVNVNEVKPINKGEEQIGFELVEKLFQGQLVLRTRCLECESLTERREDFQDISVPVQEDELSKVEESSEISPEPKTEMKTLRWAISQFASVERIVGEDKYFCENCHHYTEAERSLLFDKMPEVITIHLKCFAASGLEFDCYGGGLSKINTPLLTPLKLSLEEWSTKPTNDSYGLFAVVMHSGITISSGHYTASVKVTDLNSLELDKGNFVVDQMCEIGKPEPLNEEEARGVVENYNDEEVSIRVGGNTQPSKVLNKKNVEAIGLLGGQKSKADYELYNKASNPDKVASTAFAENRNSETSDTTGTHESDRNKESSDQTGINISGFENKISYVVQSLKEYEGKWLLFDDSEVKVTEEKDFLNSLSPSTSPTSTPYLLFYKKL
Outline: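 Enzyme-free wells gave the negative control, while test wells held 1nM USP1/UAF1 preincubated with compound for 15 min at room temperature. Ub-Rho at 150nM final started the reaction, and fluorescence at 480/540 nm was recorded kinetically.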

| SMILES | Potency |
| --- | --- |
| OCCN1CCN(CCCN2c3ccccc3Sc3ccc(C(F)(F)F)cc32)CC1 | 56.2 µM (active) |
| C[C@]12CC[C@@H]3c4ccc(O)cc4C[C@@H](CCCCCCCCCS(=O)CCCC(F)(F)C(F)(F)F)[C@H]3[C@@H]1CC[C@@H]2O (some centres not stated) | inactive |
| CN(C)CCC=C1c2ccccc2CCc2ccccc21 | inactive |
| CC(COc1ccccc1)N(CCCl)Cc1ccccc1 (configuration not stated) | inactive |
| CCC1C(=O)OCC1Cc1cncn1C (configuration not stated) | inactive |

target: Bile acid receptor (Homo sapiens) (UniProt Q96RI1); experiment: qHTS assay for small molecule agonists of farnesoid X receptor signaling (AID 588527; calls by dose curve); details: HEK293T FXR-UAS-bla, beta-lactamase ratio, 16 h; stronger effect = higher value
Sequence (Q96RI1 whole entry, looked up): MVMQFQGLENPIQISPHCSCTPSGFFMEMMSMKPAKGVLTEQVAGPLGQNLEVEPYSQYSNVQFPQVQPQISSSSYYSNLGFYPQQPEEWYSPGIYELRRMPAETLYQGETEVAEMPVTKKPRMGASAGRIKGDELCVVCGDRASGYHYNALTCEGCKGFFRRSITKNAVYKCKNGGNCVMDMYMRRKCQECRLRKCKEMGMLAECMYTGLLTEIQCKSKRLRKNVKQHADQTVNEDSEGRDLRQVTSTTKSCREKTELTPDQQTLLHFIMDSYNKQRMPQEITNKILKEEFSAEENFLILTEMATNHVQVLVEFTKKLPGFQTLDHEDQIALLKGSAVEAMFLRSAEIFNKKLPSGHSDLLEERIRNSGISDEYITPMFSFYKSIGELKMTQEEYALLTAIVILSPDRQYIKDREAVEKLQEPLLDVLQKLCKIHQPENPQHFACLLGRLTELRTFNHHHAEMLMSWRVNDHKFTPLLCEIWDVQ
Outline: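 Quantitative HTS used FXR-UAS-bla HEK293T cells with 16 h compound incubation at 37 C. EC50 values came from concentration-response curves normalized to chenodeoxycholic acid.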

| SMILES | activation |
| --- | --- |
| CN(C)CCC=C1c2ccccc2CCc2ccccc21 | -2.7% (inactive) and 0.944% (inactive) |
| CC(C)C(=O)Nc1ccc([N+](=O)[O-])c(C(F)(F)F)c1 | -2.87% (inactive) and 6.82% (inactive) |
| O=C(CCCN1CCC(O)(c2ccc(Cl)cc2)CC1)c1ccc(F)cc1 | -8.42% (inactive) |
